Screen size: about 310,000 compounds; about 14,000 (4.5%) showed an effect of 50% or more. Effects have a minus sign here. This is one part of a sample in which strong results are shown more often than they occur.
What follows are compounds tested against human ether-à-go-go-related gene (hERG) potassium channel (human, UniProt Q12809) (assay: primary screen, population patch clamp on CHO cells stably expressing hERG; higher = less effect of the substance).
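Note: peak tail current of the secondary pulse compared with the same well before compound.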

Sequence of human ether-à-go-go-related gene (hERG) potassium channel (Q12809 whole entry, looked up): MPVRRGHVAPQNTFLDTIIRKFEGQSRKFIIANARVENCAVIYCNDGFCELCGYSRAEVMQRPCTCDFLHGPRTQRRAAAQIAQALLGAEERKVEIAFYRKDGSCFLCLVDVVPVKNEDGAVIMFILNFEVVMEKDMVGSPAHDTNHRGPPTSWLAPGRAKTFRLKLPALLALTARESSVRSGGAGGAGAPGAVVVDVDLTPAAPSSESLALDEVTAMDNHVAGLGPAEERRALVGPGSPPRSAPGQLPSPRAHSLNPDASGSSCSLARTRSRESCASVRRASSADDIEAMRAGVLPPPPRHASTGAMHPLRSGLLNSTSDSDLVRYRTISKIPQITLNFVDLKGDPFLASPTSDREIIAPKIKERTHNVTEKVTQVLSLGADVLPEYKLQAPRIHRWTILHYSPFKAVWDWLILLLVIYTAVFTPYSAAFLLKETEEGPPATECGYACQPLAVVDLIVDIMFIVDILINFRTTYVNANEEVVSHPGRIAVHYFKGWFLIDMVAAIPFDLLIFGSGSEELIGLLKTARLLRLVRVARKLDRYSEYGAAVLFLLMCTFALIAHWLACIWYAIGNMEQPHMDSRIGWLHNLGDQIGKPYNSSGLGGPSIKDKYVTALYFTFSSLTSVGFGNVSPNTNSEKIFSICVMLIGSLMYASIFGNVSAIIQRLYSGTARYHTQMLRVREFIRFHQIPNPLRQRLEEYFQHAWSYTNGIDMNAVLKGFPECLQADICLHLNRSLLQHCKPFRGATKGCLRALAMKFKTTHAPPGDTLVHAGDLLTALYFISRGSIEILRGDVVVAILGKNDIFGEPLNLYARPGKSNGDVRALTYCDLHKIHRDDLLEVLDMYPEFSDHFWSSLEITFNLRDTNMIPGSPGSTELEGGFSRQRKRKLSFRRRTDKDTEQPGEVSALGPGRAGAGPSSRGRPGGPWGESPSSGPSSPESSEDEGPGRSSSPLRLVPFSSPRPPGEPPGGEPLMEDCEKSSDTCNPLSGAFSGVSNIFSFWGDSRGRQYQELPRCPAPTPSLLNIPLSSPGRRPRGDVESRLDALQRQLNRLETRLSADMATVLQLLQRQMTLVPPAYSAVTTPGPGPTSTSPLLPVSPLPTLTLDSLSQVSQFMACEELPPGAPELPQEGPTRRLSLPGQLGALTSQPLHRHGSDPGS

Structure (SMILES) | hERG current change (%, negative = inhibition) at 10uM [%]
N#C/C(=C\c1c(N2CCOCC2)nc2ccccn2c1=O)S(=O)(=O)c1ccccc1 | -63.2
Cc1nnc(SCC(=O)Nc2nc(-c3ccccc3)cs2)n1N | 2.68
O=C(Cn1cc(C(=O)COc2ccccc2)c2ccccc21)NCc1ccco1 | -0.105
Cc1cc(Cl)c(S(=O)(=O)NCc2cccnc2)cc1OCC(=O)NC1CCCCC1 | -53.2
O=C1CCCN1CCCNc1ncnc2sccc12 | 3.29
Cc1noc(C)c1COc1ccc(C(=O)OCC(=O)N2CC3(C)CC2CC(C)(C)C3)cc1 (stereo not drawn) | -6.44
Cn1c(=O)c2c(nc(CN3CCc4ccccc4C3)n2Cc2ccc(Cl)cc2)n(C)c1=O | 0.125
NC(=O)Cn1c(=O)n(C2CCCCC2)c(=O)c2c3c(sc21)CCCCC3 | -6.3
CCCCN1CC[C@H]2C=CC[C@@H](C(=O)NCc3ccc(OC)cc3)[C@H]2C1=O | 2.71
CCOC(=O)c1ccc(Nc2c(OCC)c(=O)c2=O)cc1 | -15.4
CCc1ccc2[nH]c(C(=O)Nc3ccc4c(c3)OCO4)cc2c1 | 18.8
N#Cc1ccsc1NC(=O)CN1CCN(S(=O)(=O)c2cc(Cl)ccc2Cl)CC1 | -32
CC(C)c1ccc(OCc2nc(-c3ccccn3)no2)c(Br)c1 | -10.6
CCc1nnc(NS(=O)(=O)c2ccc(N=Cc3c(C)[nH]n(-c4cccc(Cl)c4)c3=O)cc2)s1 | 10.4
O=C(C1CCCCC1)N1CCN(c2ccnc3cc(Cl)ccc23)CC1 | -66.1
CCN(CCO)C(=O)C12CCC(C)(C(=O)C1)C2(C)C (stereo not drawn) | -9.66
CCc1ccc(NC(=S)N(CCCN2CCN(C)CC2)Cc2cccs2)cc1 | -62.5
O=C(CNC(=O)Cc1ccccc1)N=Nc1c(O)[nH]c2ccc(Br)cc12 | 24.7
CCOC(=O)N1CCN(C(=O)COc2cc(=O)n(CC)c3ccccc23)CC1 | -17
CC1=C(C)C(OCCBr)N(c2cc(O)c(Cl)cc2F)C1=O (stereo not drawn) | 4.66
O=C(C1CC1)N1CCc2cc(S(=O)(=O)NCC3COc4ccccc4O3)ccc21 (stereo not drawn) | 6.27

Structure (SMILES) | hERG current change (%, negative = inhibition) at 10uM [%]
O=C(Nc1ccc(F)cc1)N1CCN(C(=O)C2CCCO2)CC1 (stereo not drawn) | 2.96
O=C(CSc1nc2ccccc2c(=O)n1CC1CCCO1)NCc1ccc2c(c1)OCO2 (stereo not drawn) | -30.2
CC1CCC(C(C)C)C(OCC(O)CNC(C)c2ccccc2)C1.Cl (stereo not drawn) | 0.875
CCOc1ccc(C(=O)NCC(=O)NCC(c2cccs2)N2CCOCC2)cc1 (stereo not drawn) | 4.69
Cn1c(=O)c2c(nc(OCc3ccccc3)n2C)n(C)c1=O | 4.72
O=C(C1CCCCC1)N1CCC(CO)(Cc2ccccc2Cl)CC1 | -15.3
COc1cc(Cl)c(C)cc1NC(=O)COC(=O)c1cc(SC)ccc1Cl | 8.99
Cc1cccn2c(=O)c3cc(C(=O)NCCc4ccccc4)sc3nc12 | -6.84
Cc1ccnc(NCn2nnc3ccccc32)c1 | 7.69
CN1C(C(=O)NCC2CC2)CC2Cn3c(nc4ccccc43)C21 (stereo not drawn) | 15.5
Cc1ccccc1CN1C(=O)c2ccccc2Sc2ccc(C(=O)NCCN3CCOCC3)cc21 | -69.6
CCOC(=O)C1C(=O)NC(c2ccccc2)=NC1c1ccc(O)c(OC)c1 (stereo not drawn) | 9.11
CC(C)(C)OC(=O)N1CCC(C(=O)NCC2CCCO2)CC1 (stereo not drawn) | 16.5
CCOc1ccc(S(=O)(=O)N(CC)CC(=O)NCc2ccncc2)cc1 | -13.2
CN1C[C@H](C(=O)N[C@]2(C)O[C@@]3(O)[C@@H]4CCCN4C(=O)[C@H](Cc4ccccc4)N3C2=O)CC2c3cccc4[nH]cc(c34)C[C@H]21.O=C(O)C(O)C(O)C(=O)O (stereo partly drawn) | 2.03
CC(NC(=O)c1cccs1)C(c1cccs1)N1CCN(Cc2ccccc2)CC1 (stereo not drawn) | -72.7
CSCC[C@H](NC(=O)Nc1cccc(C(F)(F)F)c1)C(=O)O | -0.0702
Clc1ccc(C(c2ccc(Cl)cc2)n2cc[n+](CC(OCc3ccc(Cl)cc3Cl)c3ccc(Cl)cc3Cl)c2)cc1.[Cl-] (stereo not drawn) | -62.8
CCOC(=O)C1(CCOC)CCN(Cc2ccc(C(=O)OC)cc2)CC1 | -27.2
Cc1cccc(NC(=O)c2ccc3c(c2)C(=O)N(c2ccccc2C)C3=O)n1 | -10.5
CC(=O)N1CCC(C(=O)NC2CC(C)(C)Cc3c2cnn3-c2ccc(F)cc2)CC1 (stereo not drawn) | -25.3

Structure (SMILES) | hERG current change (%, negative = inhibition) at 10uM [%]
Cc1cccc(-c2nc3ccccc3c(=O)n2NC(=O)/C=C/c2ccc([N+](=O)[O-])cc2)c1 | -60.7
CCCCCc1cc(=O)oc2c(C(CCN3CCN(c4ccccc4)CC3)c3ccc4c(c3)OCO4)c(OC)cc(OC)c12 (stereo not drawn) | 18.7
CC(NC(=O)c1ccc(CS(C)(=O)=O)cc1)c1cccc2ccccc12 (stereo not drawn) | 10.1
Nc1c(-c2ccccc2Cl)cnn1-c1cccc([N+](=O)[O-])c1 | -49.4
CCOc1ccc(CN(C)C(=O)[C@H](Cc2ccccc2)NC(=O)OCc2ccccc2)cc1OC | -15.7
O=C1CC(c2ccccc2)CC(O)=C1C=NCCN1CCN(C(=O)Cc2ccccc2)CC1 (stereo not drawn) | -53
CCc1ccc(C(=O)COC(=O)CNC(=O)Cc2ccccc2)cc1 | 0.382
C=CCn1c(O)c(N=NC(=O)c2cccnc2)c2cc(Br)ccc21 | -16.1
CCCCNC(=O)[C@H]1C[C@H]1[C@@H](O)[C@H](CO)NC(=O)[C@H](COCc1ccccc1)NC(=O)OC(C)(C)C | 21.5
CCOC(=O)CNC(=O)C(=O)c1c(O)[nH]c2ccccc12 | 9.92
O=C(c1cc(-c2ccccc2)nc2ccccc12)N1CCCC1 | 2.55
Nc1cc(=O)nc(SCC(=O)Nc2cccc3ccccc23)n1CCc1ccccc1 | -7.07
O=C1CC(NC(=O)c2ccc(Cl)cc2)C(=O)N1 (stereo not drawn) | 14.8
CCOc1ccc(/C(O)=C2/C(=O)C(=O)N(c3cc(C)on3)C2c2ccc(C(=O)OC)cc2)cc1 (stereo not drawn) | 11.3
NC(=O)C1CCN(CC(O)COc2ccc(-c3ccccc3)cc2)CC1 (stereo not drawn) | -34.4
O=C(NC1CCCC1)C(c1ccc(F)cc1)N(C(=O)c1csnn1)C1CCCC1 (stereo not drawn) | 9.14
CCc1ccc(NC(=O)CSc2ccc(-c3ccco3)nn2)cc1 | -16.6
Cc1ccc2nc(N3CCN(C=O)CC3)nc(-c3ccccc3)c2c1 | -56
COc1ccc(OCCCC(=O)OCC(=O)c2ccc3c(c2)NC(=O)CO3)cc1 | 15.7
COc1ccccc1-n1c(O)c(C=NCc2ccccn2)c2ccccc2c1=O | -8.58
COc1ccccc1C1Nc2cccc3cccc(c23)N1 | -50.7

Structure (SMILES) | hERG current change (%, negative = inhibition) at 10uM [%]
Cc1ccc(C)c(/C=N/NC(=S)NC(C)C)c1 | 30.3
CCn1ccnc1CN1CCCC(C(=O)c2ccc3c4c(cccc24)CC3)C1 (stereo not drawn) | -77.4
O=C(c1cccc(N2C(=O)c3ccccc3C2=O)c1)N1CCCC(C(F)(F)F)C1 (stereo not drawn) | -53.9
O=C1NC(Cc2c[nH]c3ccccc23)C(=O)N1c1ccc(F)cc1 (stereo not drawn) | 12.4
O=C(c1cc2ccccc2oc1=O)N(c1ccccc1)C1C=CS(=O)(=O)C1 (stereo not drawn) | 2.29
CCCN(CC1CC1)C(=O)CCc1nnc(C(OC)c2ccccc2)o1 (stereo not drawn) | -4.58
CC(C)C(=O)N1CCN(c2ccccc2NC(=O)c2ccc(C#N)cc2F)CC1 | -72.2
Cc1ccc(NC(=O)CNC(=O)c2cccs2)c(O)c1 | 15.1
COc1ccc(C(CNC(=O)C2CC2)N(C)C)cc1 (stereo not drawn) | 1.52
C#CCNC(=O)C1=C[C@@H](c2ccc(C#C)cc2)C[C@@H](OCCCCO)O1 | -3.88
COc1ccccc1NC(=O)CN1CCC(n2nnc3cc(F)ccc32)CC1 | -55.4
NC(=O)Nc1ccc(C(=O)OCC(=O)N2CCc3ccccc3C2)cc1 | 5.29
CC(C)CN1CCN(Cc2ccc3ncccc3c2)CC1CCO (stereo not drawn) | -13.2
S=C(NC1CCCCC1)N1CCN(C/C=C/c2ccccc2)CC1 | -21.8
O=[N+]([O-])c1cc(S(=O)(=O)NCCN2CCOCC2)ccc1Sc1nnnn1-c1ccccc1 | -24.6
Cc1ccc(C)c(S(=O)(=O)N2CCCC2CNC(=O)C(=O)NCC2CCCO2)c1 (stereo not drawn) | -15.5
COc1cc(CNCCN2CCOCC2)ccc1OCc1cccc(Cl)c1.Cl | -63.2
COc1ccccc1CC(=O)N1CCCc2ccccc21 | 0.493
CCn1cc(C(=O)NC(C)C)c(=O)c2cc(F)c(N3CCN(C(=O)c4ccco4)CC3)cc21 | -34.6
CCc1nnc(NC(=O)CSc2nnc(-c3ccoc3C)n2-c2ccc(C)cc2)s1 | -26.4
N#Cc1cccc(S(=O)(=O)NCC(=O)NCc2ccc3c(c2)OCO3)c1 | 5.51
